Here are results for 18 molecules from PubChem BioAssay (NCATS).

Records with an inconclusive call do not appear. A call without a number means that no potency is given here. The source made the active and inactive calls. Calls come from the whole dose curve; as a rule, active = well fitted curve in the direction sought with a large enough effect; inconclusive = small, poorly fitted or top-dose-only effect, or another doubt; inactive = no such curve, though single readings can be large; an effect the other way counts as inactive or inconclusive.

A short description of one assay: qHTS of pediatric cancer cell lines to identify multiple opportunities for drug repurposing: Primary screen for LAN-5 cells (AID 1347100). The settings on record: LAN-5 neuroblastoma viability, CellTiter-Glo luminescence, 48 h; series mostly up to 46 µM. An outline of the steps:
(§1)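 Cells (500-1,000/well) rested 5 h, then received compounds for 48 h; metabolically active cells were measured by CellTiter-Glo luminescence. Final concentrations spanned up to 46 µM (MIPE, 11-point) or 0.59 nM-46 µM (NPC, 8-point) in primary screens, 11-point in follow-ups.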
Background: qHTS replaces the single test concentration by a dilution series.
For the molecule `O=C1[C@@H]2[C@H]3CC[C@H](C3)[C@@H]2C(=O)N1CCCCN1CCN(c2ncccn2)CC1`, the Potency entry is “inactive”.

`CO[C@@]1(NC(=O)CSC[C@@H](N)C(=O)O)C(=O)N2C(C(=O)O)=C(CSc3nnnn3C)CS[C@@H]21`: the Potency result is “inactive”.

For the molecule `C/C(=N/NC(=O)c1ccncc1)C(=O)O`, the Potency entry is “inactive”.

With `CCCCCCCCCCCCCCCCCCN(C)C`, the Potency result is “inactive”.

A further assay can be described thus: qHTS of pediatric cancer cell lines to identify multiple opportunities for drug repurposing: Primary screen for BT-12 cells (AID 1347101). Note: nearly all actives have a fitted effect of over 25% in size. Note: potency is the fitted concentration of half-maximal effect. As to conditions: BT-12 viability, CellTiter-Glo luminescence, 48 h; series mostly up to 57.3 µM. In outline: as §1
Regarding `CCOC(=O)OCC/C(SC(=O)OCC)=C(\C)N(C=O)Cc1cnc(C)nc1N`, the Potency entry is “inactive”.

For the molecule `CO/N=C(\C(=O)O)c1csc(NC(=O)CCl)n1`, the Potency entry was “inactive”.

As for `Nc1ncnc2nc[nH]c12`, the Potency result was “inactive”.

As to `O=C(CCCl)NCc1ccccc1`, the Potency entry was “inactive”.

For `CC1(C)O[C@@H]2C[C@H]3[C@@H]4CCC5=CC(=O)C=C[C@]5(C)[C@@]4(F)[C@@H](O)C[C@]3(C)[C@]2(C(=O)CO)O1`, the Potency entry is “inactive”.

On to `O=C1Nc2cc(Cl)ccc2Oc2ccccc21`, for which the Potency entry was “inactive”.

Take `CCc1cc(S(=O)(=O)O)c2cc(C(C)C)cccc1-2`: the Potency result was “inactive”.

Turning to `CC1c2ccccc2CN1NC(=O)c1ccc(Cl)c(S(N)(=O)=O)c1` (stereo not drawn), the Potency result is “inactive”.

In the case of `O=C(O)c1[nH]n(-c2ccc(S(=O)(=O)O)cc2)c(=O)c1N=Nc1ccc(S(=O)(=O)O)cc1`, the Potency entry was “inactive”.

With `CN(CC1(C)CCCO1)S(=O)(=O)c1ccc(Cl)c(S(N)(=O)=O)c1` (stereo not drawn), the Potency entry was “inactive”.

As for `C[C@H]1C[C@H]2[C@@H]3CCC4=CC(=O)C=C[C@]4(C)[C@H]3C(=O)C[C@]2(C)[C@@]1(O)C(=O)CO`, the Potency result is “inactive”.

With `O=C(c1ccco1)N1CCNCC1`, the Potency entry was “inactive”.

With `CCOC(=O)NNc1ccc(N(CC)CC(C)O)nn1` (stereo not drawn), the Potency result was “inactive”.

For the molecule `CCCCCCCCCCCC[N+](C)(C)Cc1ccccc1`, the Potency is 4.37 µM (active).
